In the supplement of paper PMC10849652:
About 8,800 targets were measured; listed, in parts, are those with a hit and a random draw of the rest. About 0.5% of all pairs of compound and target were hits.

What was measured:
Experiment in all cases: log2 fold change, soluble protein after heating vs DMSO (PISA); higher = thermal stabilisation; K562 lysate, 10 uM; active = over 0.2 and 3.5 SD of the protein, either way, in both replicates (recomputed)
erlotinib = compound: C#Cc1cccc(Nc2ncnc3cc(OCCOC)c(OCCOC)cc23)c1 [erlotinib]
In short: (§1)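 Log-two fold change in thermal stability relative to solvent controls is reported from duplicates. For each sample, crude K562 extract from dounce-homogenised pellets in PBS pH 7.4 with 1 mM MgCl2, at 1 mg/mL protein, was treated with 10 μM compound for 30 min. Aliquots heated for 3 min across 48°C-58°C were pooled, brought to 0.5% NP-40 at 4°C and cleared at 21,000xg for 90 min. The supernatant was quantified by TMTpro 16plex LC-MS/MS with channel sums equalised.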

[1] = compound: C/C(=N\NC(=O)C1=CC(=CC=C1)S(=O)(=O)N2CCOCC2)/C3=C(C=CC(=C3)Cl)O
In short: as §1

[2] = compound: C1=CC(=CC=C1C2=NC3=C(N2)C=C(C=C3)C(=O)N)OC4=CC=C(C=C4)Cl
In short: as §1

[3] = compound: C1=CC2=C(C=CC(=C2)/C=C\3/C(=O)NC(=NCC4=CC=CS4)S3)N=C1
In short: as §1

[4] = compound: C1=CC2=NC=CN=C2C=C1/C=C/3\C(=O)NC(=O)S3
In short: as §1

[5] = compound: C1=CC=C(C=C1)C2=NC(=C(N2)C3=CC=NC=C3)C4=CC(=C(C=C4)Cl)O
In short: as §1

[6] = compound: C1=CC=C2C(=C1)C3=NNC4=CC=CC(=C43)C2=O
In short: as §1

[7] = compound: C1CCN(C1)C(=O)NC2=CC=CC(=C2)NC3=NC=C(C(=N3)NCCC4=CN=CN4)Br
In short: as §1

[8] = compound: C1CN(CCC1(CC2=CC=C(C=C2)Cl)N)C3=NC=NC4=C3C=CN4
In short: as §1

IRAK-1-4 Inhibitor I = compound: C1COCCN1CCN2C3=CC=CC=C3N=C2NC(=O)C4=CC(=CC=C4)[N+](=O)[O-] [IRAK-1-4 Inhibitor I]
In short: as §1

ibrutinib = compound: C=CC(=O)N1CCC[C@@H](n2nc(-c3ccc(Oc4ccccc4)cc3)c3c(N)ncnc32)C1 [ibrutinib]
In short: as §1

[9] = compound: CC(=O)c1cnc2ccc(-c3cc(Cl)c(O)c(Cl)c3)nc2c1N[C@H]1CC[C@H](CN(C)C)CC1
In short: as §1

ralimetinib = compound: CC(C)(C)Cn1c(N)nc2ccc(-c3[nH]c(C(C)(C)C)nc3-c3ccc(F)cc3)nc21 [ralimetinib]
In short: as §1

[10] = compound: CC(C)(O)CC(=O)NCCn1ccc2ncnc(Nc3ccc(Oc4cccc(C(F)(F)F)c4)c(Cl)c3)c21
In short: as §1

[11] = compound: CC(C)C1=C2N=C(C=C(N2N=C1)NCC3=CC=CC=C3)NCCCCCCN
In short: as §1

[12] = compound: CC1=C(C(CC(=O)N1)C2=CC=C(C=C2)C(F)(F)F)C(=O)NC3=C(C=C4C(=C3)C=NN4)F
In short: as §1

[13] = compound: CC1=C(C2=C(C=C1)C(=O)C3=CC=CC=C3N2CCCN)C
In short: as §1

[14] = compound: CC1=C(C=C(C=C1)NC(=O)C2=CC(=CC=C2)C(C)(C)C#N)NC3=CC4=C(C=C3)N=CN(C4=O)C
In short: as §1

[15] = compound: CC1=C(C=C(C=C1)NC(=O)C2=CC(=CC=C2)N(C)C)NC(=O)C3=CC=C(C=C3)O
In short: as §1

[16] = compound: CC1=CC=C(C=C1)SC2=C3C=C(SC3=CN=C2)C(=O)N
In short: as §1

Measured: log2 fold change

YES1 (UniProt P07947)
UniProt P07947, sequence (P07947 whole entry, looked up): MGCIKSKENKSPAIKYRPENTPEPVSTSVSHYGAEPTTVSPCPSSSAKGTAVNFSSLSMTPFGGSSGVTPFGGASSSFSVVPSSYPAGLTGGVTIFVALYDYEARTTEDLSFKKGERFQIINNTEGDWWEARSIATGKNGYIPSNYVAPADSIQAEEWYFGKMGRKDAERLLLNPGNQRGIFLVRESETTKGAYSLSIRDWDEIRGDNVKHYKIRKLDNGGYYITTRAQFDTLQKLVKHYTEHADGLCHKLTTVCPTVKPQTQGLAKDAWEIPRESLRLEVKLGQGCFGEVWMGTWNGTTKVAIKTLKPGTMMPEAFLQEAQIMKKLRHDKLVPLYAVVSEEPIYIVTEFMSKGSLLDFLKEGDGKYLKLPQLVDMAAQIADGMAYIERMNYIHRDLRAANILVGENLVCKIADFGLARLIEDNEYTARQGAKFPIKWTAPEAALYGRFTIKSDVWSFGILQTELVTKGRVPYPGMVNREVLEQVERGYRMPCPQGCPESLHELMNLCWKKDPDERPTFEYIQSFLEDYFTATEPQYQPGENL
inactive: erlotinib -0.045 | [1] 0.064 | [2] 0.005 | [3] -0.045 | [4] -0.023 | [5] -0.031 | [6] -0.105 | [7] 0.027 | [8] 0.016 | IRAK-1-4 Inhibitor I 0.003 | [9] -0.012 | ralimetinib -0.259 | [11] 0.061 | [12] 0.2 | [13] 0.044 | [14] 0.192 | [15] -0.005 | [16] -0.131
active: ibrutinib 0.988 | [10] 0.511

YTHDF3 (UniProt Q7Z739)
UniProt Q7Z739, sequence (Q7Z739 whole entry, looked up): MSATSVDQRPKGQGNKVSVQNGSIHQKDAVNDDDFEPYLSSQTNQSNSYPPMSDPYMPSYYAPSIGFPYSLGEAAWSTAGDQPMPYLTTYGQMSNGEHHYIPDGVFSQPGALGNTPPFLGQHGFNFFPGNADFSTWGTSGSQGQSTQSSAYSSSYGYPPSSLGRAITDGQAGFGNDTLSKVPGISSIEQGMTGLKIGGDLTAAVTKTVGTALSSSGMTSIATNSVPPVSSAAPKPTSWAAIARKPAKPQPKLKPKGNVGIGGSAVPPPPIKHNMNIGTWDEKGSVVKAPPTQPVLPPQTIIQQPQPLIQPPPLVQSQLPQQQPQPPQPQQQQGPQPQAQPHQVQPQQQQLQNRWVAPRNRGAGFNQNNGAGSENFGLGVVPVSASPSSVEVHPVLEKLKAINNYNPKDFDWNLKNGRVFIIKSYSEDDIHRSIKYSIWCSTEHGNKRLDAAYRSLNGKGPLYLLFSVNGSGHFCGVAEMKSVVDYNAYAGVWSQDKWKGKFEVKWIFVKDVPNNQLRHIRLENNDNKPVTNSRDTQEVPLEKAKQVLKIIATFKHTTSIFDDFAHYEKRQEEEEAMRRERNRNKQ
inactive: erlotinib -0.009 | [1] -0.003 | [2] -0.035 | [3] -0.029 | [4] 0.089 | [5] -0.183 | [6] 0.003 | [7] -0.04 | [8] 0.036 | IRAK-1-4 Inhibitor I 0.12 | ibrutinib -0.026 | [9] 0.066 | ralimetinib -0.014 | [10] -0.033 | [11] 0.008 | [12] 0.017 | [13] 0.074 | [15] 0.009 | [16] 0.096
active: [14] -0.334

USP9X (UniProt Q93008)
UniProt Q93008, sequence (Q93008 whole entry, looked up): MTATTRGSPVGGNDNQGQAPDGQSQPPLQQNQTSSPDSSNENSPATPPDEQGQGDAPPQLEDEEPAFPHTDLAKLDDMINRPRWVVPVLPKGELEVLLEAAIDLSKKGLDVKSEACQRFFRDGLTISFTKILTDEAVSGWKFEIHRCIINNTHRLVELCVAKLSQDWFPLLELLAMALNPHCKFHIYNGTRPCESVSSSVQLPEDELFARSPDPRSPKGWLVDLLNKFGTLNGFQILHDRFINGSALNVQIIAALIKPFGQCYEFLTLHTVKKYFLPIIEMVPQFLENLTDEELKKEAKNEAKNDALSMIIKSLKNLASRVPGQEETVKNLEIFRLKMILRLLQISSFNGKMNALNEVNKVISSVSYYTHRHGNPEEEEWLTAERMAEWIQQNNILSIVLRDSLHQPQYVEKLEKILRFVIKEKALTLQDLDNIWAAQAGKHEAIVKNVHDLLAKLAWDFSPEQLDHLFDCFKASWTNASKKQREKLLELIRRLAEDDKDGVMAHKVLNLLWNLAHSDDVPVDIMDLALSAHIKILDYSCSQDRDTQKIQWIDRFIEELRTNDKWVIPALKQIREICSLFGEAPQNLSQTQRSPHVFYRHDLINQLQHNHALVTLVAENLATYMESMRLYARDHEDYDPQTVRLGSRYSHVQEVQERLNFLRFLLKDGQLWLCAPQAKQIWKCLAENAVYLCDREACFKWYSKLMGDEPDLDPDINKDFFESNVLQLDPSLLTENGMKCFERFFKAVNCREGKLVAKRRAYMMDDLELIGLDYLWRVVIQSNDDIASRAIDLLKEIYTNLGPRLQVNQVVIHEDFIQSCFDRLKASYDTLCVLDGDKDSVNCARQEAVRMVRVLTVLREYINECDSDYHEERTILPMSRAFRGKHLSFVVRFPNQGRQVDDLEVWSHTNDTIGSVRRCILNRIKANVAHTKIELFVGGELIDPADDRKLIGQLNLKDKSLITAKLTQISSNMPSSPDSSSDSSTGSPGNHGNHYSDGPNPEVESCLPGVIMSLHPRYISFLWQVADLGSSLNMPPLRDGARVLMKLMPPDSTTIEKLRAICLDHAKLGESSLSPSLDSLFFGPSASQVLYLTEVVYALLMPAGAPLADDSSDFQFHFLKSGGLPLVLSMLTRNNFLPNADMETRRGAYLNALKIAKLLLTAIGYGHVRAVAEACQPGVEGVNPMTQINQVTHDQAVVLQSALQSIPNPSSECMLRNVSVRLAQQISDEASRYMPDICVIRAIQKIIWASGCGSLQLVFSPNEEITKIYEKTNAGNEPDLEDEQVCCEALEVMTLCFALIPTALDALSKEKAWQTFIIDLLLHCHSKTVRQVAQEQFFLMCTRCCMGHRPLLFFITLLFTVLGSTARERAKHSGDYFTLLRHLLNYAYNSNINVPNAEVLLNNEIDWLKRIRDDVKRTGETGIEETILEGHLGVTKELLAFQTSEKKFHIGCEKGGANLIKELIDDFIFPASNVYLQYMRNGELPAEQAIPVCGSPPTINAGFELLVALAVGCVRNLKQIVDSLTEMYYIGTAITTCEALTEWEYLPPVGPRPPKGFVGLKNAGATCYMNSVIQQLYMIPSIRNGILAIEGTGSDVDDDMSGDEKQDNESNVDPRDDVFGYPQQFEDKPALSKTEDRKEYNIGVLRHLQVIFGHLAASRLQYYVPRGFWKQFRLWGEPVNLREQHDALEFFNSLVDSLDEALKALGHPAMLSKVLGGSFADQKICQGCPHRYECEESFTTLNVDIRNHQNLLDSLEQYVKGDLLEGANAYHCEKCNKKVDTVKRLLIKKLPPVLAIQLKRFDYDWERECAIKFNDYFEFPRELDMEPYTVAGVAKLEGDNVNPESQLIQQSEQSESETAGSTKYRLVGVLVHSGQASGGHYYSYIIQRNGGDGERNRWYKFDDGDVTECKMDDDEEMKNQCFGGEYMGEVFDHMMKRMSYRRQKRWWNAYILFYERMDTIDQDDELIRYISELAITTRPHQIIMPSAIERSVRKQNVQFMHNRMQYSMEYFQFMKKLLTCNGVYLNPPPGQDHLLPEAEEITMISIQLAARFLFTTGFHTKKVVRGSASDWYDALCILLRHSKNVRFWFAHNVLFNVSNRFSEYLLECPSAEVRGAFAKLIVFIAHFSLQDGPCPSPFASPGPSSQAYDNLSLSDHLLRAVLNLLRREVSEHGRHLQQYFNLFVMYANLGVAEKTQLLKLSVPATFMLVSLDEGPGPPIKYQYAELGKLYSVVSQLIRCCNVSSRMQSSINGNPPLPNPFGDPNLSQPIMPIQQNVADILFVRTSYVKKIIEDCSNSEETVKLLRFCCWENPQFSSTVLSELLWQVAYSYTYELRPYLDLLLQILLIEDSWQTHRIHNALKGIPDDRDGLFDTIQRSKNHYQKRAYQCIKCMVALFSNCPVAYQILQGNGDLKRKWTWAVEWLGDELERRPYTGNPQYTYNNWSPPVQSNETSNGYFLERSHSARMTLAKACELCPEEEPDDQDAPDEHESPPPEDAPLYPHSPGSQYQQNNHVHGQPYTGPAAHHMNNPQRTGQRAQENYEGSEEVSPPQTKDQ
inactive: erlotinib 0.034 | [1] 0.013 | [2] -0.008 | [3] 0.015 | [4] 0.014 | [5] 0.003 | [6] -0.019 | [7] -0.005 | [8] -0.013 | IRAK-1-4 Inhibitor I 0.022 | ibrutinib -0.003 | [9] 0.001 | ralimetinib 0.025 | [10] -0.024 | [11] -0.032 | [12] -0.008 | [13] 0.009 | [14] -0.021 | [15] 0.043 | [16] 0.011

ZHX1 (UniProt Q9UKY1)
inactive: erlotinib 0.02 | [1] -0.094 | [2] 0.082 | [3] 0.051 | [4] -0.027 | [5] -0.027 | [6] -0.077 | [7] -0.119 | [8] 0.026 | IRAK-1-4 Inhibitor I -0.055 | ibrutinib -0.026 | [9] 0.015 | ralimetinib -0.007 | [10] 0.034 | [11] 0.127 | [12] 0.109 | [13] -0.144 | [14] -0.053 | [15] 0.024 | [16] -0.013

VPS37B (UniProt Q9H9H4)
UniProt Q9H9H4, sequence (Q9H9H4 whole entry, looked up): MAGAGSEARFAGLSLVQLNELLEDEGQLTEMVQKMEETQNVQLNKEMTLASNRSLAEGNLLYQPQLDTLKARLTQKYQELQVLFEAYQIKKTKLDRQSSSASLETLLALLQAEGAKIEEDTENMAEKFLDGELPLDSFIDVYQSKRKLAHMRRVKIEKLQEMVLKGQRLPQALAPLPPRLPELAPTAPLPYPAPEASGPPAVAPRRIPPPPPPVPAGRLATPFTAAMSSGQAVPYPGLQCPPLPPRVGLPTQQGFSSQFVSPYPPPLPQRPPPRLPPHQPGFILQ
inactive: erlotinib -0.046 | [1] 0.078 | [2] 0.059 | [3] 0.002 | [4] -0.011 | [5] 0.031 | [6] 0 | [7] 0.043 | [8] 0.098 | IRAK-1-4 Inhibitor I -0.012 | ibrutinib 0.024 | [9] 0.014 | ralimetinib -0.055 | [10] 0.009 | [11] -0.028 | [12] 0 | [13] -0.008 | [14] 0.019 | [15] 0.012 | [16] 0.028

ZNF217 (UniProt O75362)
inactive: erlotinib -0.014 | [1] -0.043 | [2] 0.06 | [3] -0.132 | [4] -0.004 | [5] 0.027 | [6] -0.162 | [7] -0.014 | [8] 0.028 | IRAK-1-4 Inhibitor I 0.007 | ibrutinib -0.033 | [9] 0.053 | ralimetinib 0.017 | [10] -0.014 | [11] -0.061 | [12] -0.005 | [13] -0.022 | [14] 0.002 | [15] 0.025 | [16] -0.031

UQCRC2 (UniProt P22695)
inactive: erlotinib 0 | [1] -0.029 | [2] 0.006 | [3] -0.005 | [4] -0.019 | [5] 0.01 | [6] 0.013 | [7] -0.001 | [8] 0.019 | IRAK-1-4 Inhibitor I 0.014 | ibrutinib -0.022 | [9] 0.001 | ralimetinib 0.005 | [10] -0.04 | [11] -0.005 | [12] -0.001 | [13] 0.012 | [14] 0.029 | [15] 0.003 | [16] -0.013

USP16 (UniProt Q9Y5T5)
inactive: erlotinib -0.002 | [1] -0.01 | [2] -0.01 | [3] -0.002 | [4] 0.011 | [5] 0.036 | [6] -0.016 | [7] -0.028 | [8] -0.005 | IRAK-1-4 Inhibitor I -0.033 | ibrutinib -0.027 | [9] -0.035 | ralimetinib -0.001 | [10] 0.011 | [11] 0.017 | [12] 0 | [13] -0.06 | [14] -0.027 | [15] -0.012 | [16] 0.019

VPS13C (UniProt Q709C8)
active: [12] 0.251
inactive: erlotinib -0.007 | [1] -0.003 | [2] 0.038 | [3] 0.008 | [4] 0.017 | [5] -0.013 | [6] -0.021 | [7] 0.042 | [8] -0.012 | IRAK-1-4 Inhibitor I 0.004 | ibrutinib -0.011 | [9] 0.005 | ralimetinib 0.02 | [10] 0.006 | [11] -0.001 | [13] -0.066 | [14] 0.041 | [15] -0.007 | [16] -0.053

VTN (UniProt P04004)
UniProt P04004, sequence (P04004 whole entry, looked up): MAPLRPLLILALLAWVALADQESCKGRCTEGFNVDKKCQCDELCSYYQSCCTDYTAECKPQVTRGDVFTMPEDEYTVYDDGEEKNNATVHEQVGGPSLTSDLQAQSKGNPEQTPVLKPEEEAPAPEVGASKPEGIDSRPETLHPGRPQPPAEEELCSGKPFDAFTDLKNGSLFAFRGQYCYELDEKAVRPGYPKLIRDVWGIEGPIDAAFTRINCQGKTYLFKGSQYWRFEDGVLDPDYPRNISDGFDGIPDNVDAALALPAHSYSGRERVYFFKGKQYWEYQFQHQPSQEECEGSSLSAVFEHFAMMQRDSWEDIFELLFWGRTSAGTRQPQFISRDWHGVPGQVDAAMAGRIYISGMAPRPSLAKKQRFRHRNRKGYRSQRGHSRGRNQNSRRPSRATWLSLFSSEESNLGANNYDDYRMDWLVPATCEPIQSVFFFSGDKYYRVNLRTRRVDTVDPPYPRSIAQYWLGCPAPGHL
inactive: erlotinib -0.065 | [1] -0.006 | [2] 0.003 | [3] -0.033 | [4] 0.107 | [5] -0.096 | [6] -0.129 | [7] -0.065 | [8] -0.042 | IRAK-1-4 Inhibitor I 0.043 | ibrutinib -0.019 | [9] -0.007 | ralimetinib 0.01 | [10] -0.044 | [11] 0.028 | [12] 0.088 | [13] 0.017 | [14] -0.011 | [15] 0.155 | [16] -0.04

UQCC2 (UniProt Q9BRT2)
inactive: erlotinib 0.037 | [1] 0.044 | [2] -0.039 | [3] 0.06 | [4] 0.001 | [5] -0.007 | [6] 0 | [7] -0.05 | [8] -0.023 | IRAK-1-4 Inhibitor I 0.016 | ibrutinib 0.054 | [9] 0 | ralimetinib 0.006 | [10] 0.01 | [11] 0.018 | [12] -0.022 | [13] 0.016 | [14] 0.007 | [15] -0.016 | [16] -0.012

WDR24 (UniProt Q96S15)
inactive: erlotinib 0.023 | [1] 0.014 | [2] 0.029 | [3] -0.042 | [4] -0.018 | [5] 0.058 | [6] -0.012 | [7] -0.034 | [8] -0.007 | IRAK-1-4 Inhibitor I 0.034 | ibrutinib -0.044 | [9] -0.016 | ralimetinib 0.025 | [10] -0.022 | [11] 0.041 | [12] 0.055 | [13] -0.011 | [14] 0.033 | [15] -0.034 | [16] 0.021

XPNPEP1 isoform 3 (UniProt Q9NQW7)
UniProt Q9NQW7, sequence (Q9NQW7 whole entry, looked up): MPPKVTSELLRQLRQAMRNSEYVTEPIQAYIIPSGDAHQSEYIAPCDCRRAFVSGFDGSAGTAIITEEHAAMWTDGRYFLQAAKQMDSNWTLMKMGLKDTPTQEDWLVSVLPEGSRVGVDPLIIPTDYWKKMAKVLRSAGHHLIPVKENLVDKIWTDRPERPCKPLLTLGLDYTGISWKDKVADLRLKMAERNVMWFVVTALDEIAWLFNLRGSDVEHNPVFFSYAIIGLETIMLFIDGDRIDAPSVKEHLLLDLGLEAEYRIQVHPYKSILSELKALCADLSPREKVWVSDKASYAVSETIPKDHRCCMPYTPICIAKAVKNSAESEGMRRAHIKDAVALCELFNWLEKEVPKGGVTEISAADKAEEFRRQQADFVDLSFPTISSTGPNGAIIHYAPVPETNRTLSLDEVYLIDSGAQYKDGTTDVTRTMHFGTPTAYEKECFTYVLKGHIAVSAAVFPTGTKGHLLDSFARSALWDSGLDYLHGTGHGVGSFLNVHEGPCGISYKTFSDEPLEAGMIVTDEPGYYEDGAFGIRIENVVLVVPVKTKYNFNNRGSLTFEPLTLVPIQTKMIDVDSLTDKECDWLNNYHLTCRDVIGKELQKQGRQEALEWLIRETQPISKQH
inactive: erlotinib -0.001 | [1] 0.023 | [2] -0.019 | [3] 0.001 | [4] -0.007 | [5] -0.005 | [6] -0.011 | [7] -0.006 | [8] 0.005 | IRAK-1-4 Inhibitor I 0.009 | ibrutinib 0.012 | [9] -0.007 | ralimetinib 0.017 | [10] -0.026 | [11] -0.009 | [12] 0.007 | [13] -0.026 | [14] -0.025 | [15] -0.005 | [16] 0.002

ZFPM1 (UniProt Q8IX07)
inactive: erlotinib 0.015 | [1] 0.039 | [2] 0.047 | [3] -0.041 | [4] 0.005 | [5] -0.01 | [6] 0.021 | [7] 0.031 | [8] -0.01 | IRAK-1-4 Inhibitor I 0.077 | ibrutinib 0.004 | [9] -0.034 | ralimetinib 0.013 | [10] -0.067 | [11] 0.02 | [12] 0.01 | [13] 0.003 | [14] 0.033 | [15] 0 | [16] -0.026

WIPI2 isoform 6 (UniProt Q9Y4P8)
inactive: [4] 0.079 | ibrutinib -0.021

ZNF845 (UniProt Q96IR2)
inactive: erlotinib -0.033 | [1] -0.145 | [2] 0.102 | [3] 0.02 | [4] -0.09 | [5] 0.047 | [6] -0.123 | IRAK-1-4 Inhibitor I -0.044 | ibrutinib 0.087 | [9] -0.039 | ralimetinib 0.093 | [10] 0 | [11] -0.061 | [12] -0.047 | [13] 0.072 | [14] 0.005 | [15] -0.012 | [16] -0.109

ZYG11A (UniProt Q6WRX3)
inactive: erlotinib -0.125 | [2] -0.059 | [4] -0.061 | [5] -0.04 | IRAK-1-4 Inhibitor I -0.004 | ibrutinib 0.228 | [9] 0.063 | ralimetinib 0.082 | [10] -0.087 | [11] -0.159 | [12] 0.046 | [15] 0.052 | [16] -0.315
